Molecules are shown by their SMILES. Out of some 190,000 compounds screened, about 1,300 (0.68%) were called active. Cut-off read from the data, not from the text of the source: active = inhibition above about 50%; inactive = the rest. The sample as a whole holds a higher share of actives than the screen did.

Chain of Mannose-6-phosphate isomerase (Homo sapiens) (P34949 whole entry, looked up): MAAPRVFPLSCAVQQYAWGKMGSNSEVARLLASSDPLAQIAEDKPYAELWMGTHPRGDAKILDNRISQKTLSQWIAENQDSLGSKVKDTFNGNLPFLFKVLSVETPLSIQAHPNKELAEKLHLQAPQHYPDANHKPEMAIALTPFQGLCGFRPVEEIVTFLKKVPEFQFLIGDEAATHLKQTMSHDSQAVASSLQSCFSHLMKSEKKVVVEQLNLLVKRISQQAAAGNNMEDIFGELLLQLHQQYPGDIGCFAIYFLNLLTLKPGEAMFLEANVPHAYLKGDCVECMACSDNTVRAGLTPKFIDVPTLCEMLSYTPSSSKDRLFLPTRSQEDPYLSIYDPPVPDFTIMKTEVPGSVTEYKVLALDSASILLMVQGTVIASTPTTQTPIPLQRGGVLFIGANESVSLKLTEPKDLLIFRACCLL

This experiment concerns the target Mannose-6-phosphate isomerase (Homo sapiens) (UniProt P34949). The experiment is described as follows: MPI inhibition at elevated mannose 6-phosphate – biochemical, fluorescence intensity, high mannose 6-phosphate, primary screen (AID 1220). Particulars: recombinant PMI enzyme, coupled fluorescence intensity; at 20 µM; hits give high values.
For `COc1cc(SC)ccc1C(=O)N1CCN(c2ccccc2)CC1`, the inhibition is 5.9% (inactive).
Regarding `CCOc1ccc(C(=O)CC(Sc2ccc(C)cc2)C(=O)O)cc1` (stereo not drawn), the inhibition is -4% (inactive).
As for `CN(Cc1nccn1C)C(=O)CC1C(=O)NCCN1CC(c1ccccc1)c1ccccc1` (stereo not drawn), the figure is 25.1% (inactive); as for `CCCCCn1c(NC(=O)c2ccco2)c(S(=O)(=O)c2ccc(C)cc2)c2nc3ccccc3nc21`, 50.2% (active); as for `COc1cc(CN2CCNC(=O)C2CC(=O)N2CCCCO2)cc(OC)c1` (stereo not drawn), 52% (active).
As for `COc1ccccc1CNC(=O)C1CCC(CNc2c(N3CCOCC3)c(=O)c2=O)CC1` (stereo not drawn), the figure is 16.7% (inactive).
As for `CC1CCCC(C)N1C(=O)CSc1nc2ccccc2s1` (stereo not drawn), the figure is 0.3% (inactive).
For the compound `Cc1ccc(Nc2nc(-c3c(C)nc4ncccn34)cs2)cc1`, the inhibition is 18.6% (inactive).
For `Cc1ccc(NC(=S)Nc2ccc3cn[nH]c3c2)cc1C`, the inhibition was 15.4% (inactive).
Consider `COCCCNC(=O)c1cc2cc(Br)ccc2oc1=O`, for which the inhibition is -0.9% (inactive).
On to `O=c1c2cc(NC(=S)NCc3cccnc3)ccc2nc2n1CCCCC2`, for which the inhibition was 1.2% (inactive).
As for `N#CC1=C(N)Oc2c(sc3ccccc23)C1c1ccco1` (stereo not drawn), the inhibition was 53.1% (active).
As for `CSc1nc2sc3c(c2c(=O)n1C1CCCCC1)CCN(C)C3`, the figure is 10.7% (inactive); as for `Cc1ncoc1C(=O)Nc1ccccc1-c1ccccc1`, -4.1% (inactive).
To `COc1ccc(O)c(C=NCC(C)N=Cc2cc(OC)ccc2O)c1` (stereo not drawn) belongs 51.9% (active); to `O=C1/C(=C\c2cccs2)SC(=S)N1C1CCS(=O)(=O)C1` (stereo not drawn), 12% (inactive).
For `COc1ccc(N2CCC(CNC(=S)Nc3cccc(OC)c3)C2)cc1` (stereo not drawn), the inhibition is 45.4% (inactive).
To `O=C(O/N=C1\CCCc2ccccc21)c1cccc(Cl)c1` belongs 7.1% (inactive).
To `Cc1nnc(SCc2ccc(F)cc2)n1NC/C=C/c1ccccc1` belongs 9.2% (inactive); to `N=C(N)Cc1ccccc1Sc1ccccc1`, -7.9% (inactive); to `CCC(=O)Nc1nc2c(s1)COc1ccccc1-2`, 6.3% (inactive).
To `Cn1cnc2cc(NC(=O)c3ccc(Cl)cc3)ccc21` belongs -16.1% (inactive); to `CCN(c1cccc(C)c1)C(C(=O)Nc1ccc(OC)cc1)c1cc2c(cc1[N+](=O)[O-])OCO2` (stereo not drawn), 54.3% (active); to `O=S(=O)(Nc1nc2ccccc2nc1Cl)c1ccccc1`, -6.6% (inactive).
On to `O=C1C(Nc2ccccc2)=C/C(=N/S(=O)(=O)c2cccs2)c2ccccc21`, for which the inhibition is 40.7% (inactive).
On to `Cc1cccc(C)c1N(CC(=O)N1CCN(c2ccccc2F)CC1)S(C)(=O)=O`, for which the inhibition is 1.2% (inactive).
For the compound `Cc1[nH]n(-c2ccccc2)c(=O)c1/C=N/NC(=O)COc1ccccc1[N+](=O)[O-]`, the inhibition is 58.1% (active).
As for `COCCNC(=O)C1CCCN(c2nn3c(=O)cc(C)nc3s2)C1` (stereo not drawn), the figure is 7.2% (inactive); as for `CC1(C)CC(=O)C2=C(C1)N(c1ccc(F)cc1)C(N)=C(C#N)C2c1cccs1` (stereo not drawn), 28.6% (inactive).
On to `COc1ccc(Oc2coc3cc(OC(=O)/C=C/c4ccccc4)ccc3c2=O)cc1`, for which the inhibition was 6.5% (inactive).
As to `Cc1ccnc(N2C3CCC2CC(O)(c2ccccc2)C3)n1` (stereo not drawn), the inhibition is -10.5% (inactive).
As to `CCOc1ccc(N=Nc2c(=O)[nH]n3c(C)cc(C)nc23)cc1`, the inhibition was 18% (inactive).
To `COc1cc(/C=N/Nc2nc(N3CCCC3)nc(N3CCCC3)n2)ccc1O` belongs 5.1% (inactive); to `COc1cc(C)c(NC(=S)Nc2cccc(Cl)c2)cc1OC`, 24.5% (inactive).
To `Clc1nssc1=Nc1ccccc1` belongs 36.5% (inactive); to `COc1ccc2cc(/C=N/NC(=O)CN(c3ccccc3)S(=O)(=O)c3ccccc3)c(Cl)nc2c1`, 5.6% (inactive); to `O=C(Cc1c(O)c2ccccc2[nH]c1=O)NC1CCCCCC1`, 5.7% (inactive).
As for `Cc1ccc(O)c(C(=O)c2cnn(-c3ccccc3)c2)c1`, the figure is 12.6% (inactive); as for `COc1ccc(C(=O)OCC(=O)c2ccc(C3CCCCC3)cc2)cc1`, 9.2% (inactive); as for `CCn1c2ccccc2c2nc3cc(C(=O)O)ccc3nc21`, 33.7% (inactive).
Consider `O=C(Nc1ccc2c(c1)OCO2)c1ccc(S(=O)(=O)NCC2CCCO2)cc1` (stereo not drawn), for which the inhibition is -2.4% (inactive).
As for `C=CCN(CC=C)C(=S)Nc1ccc(OC)c(OC)c1`, the figure is 20.1% (inactive).
For `Oc1c(C(c2ccccn2)N2CCCCC2)cc(Cl)c2cccnc12` (stereo not drawn), the inhibition was 32.5% (inactive).
To `NC(=O)Cc1ccc(C(=O)c2ccccc2F)s1` belongs -7% (inactive); to `O=C(NNc1cc(N2CCOCC2)nc(N2CCOCC2)n1)c1ccc([N+](=O)[O-])cc1`, 56.3% (active).
To `COC(=O)C(N)Cc1ccc(O)cc1` (stereo not drawn) belongs -2.8% (inactive); to `COC(=O)c1cccc(NC(=S)N2CCOCC2)c1`, 52.1% (active); to `CCOC(=O)C(NC(=O)Nc1ccc(C(N)=O)cc1)(c1ccccc1)C(F)(F)F` (stereo not drawn), -6.9% (inactive).
For `CC[n+]1ccc(C[n+]2ccccc2)c2ccccc21`, the inhibition is 97.1% (active).
As for `O=S(=O)(Nc1c(S(=O)(=O)c2ccccc2)c2nc3ccccc3nc2n1C1CCCCC1)c1ccccc1`, the figure is 59.7% (active); as for `COc1cc(/C=C(\C#N)c2nc3ccccc3n2C)cc(OC)c1O`, 57% (active).
Consider `CC(=O)N/N=C/c1c(C)[nH]n(-c2ccccc2)c1=O`, for which the inhibition is 7.9% (inactive).
`CCOc1cc(NC(=O)C2CCCO2)c(OCC)cc1NC(C)=O` (stereo not drawn): the inhibition is 6.8% (inactive).
For the compound `CCOC(=O)Cn1nc(C)n(-c2c(C)cccc2C)c1=O`, the inhibition is 8.1% (inactive).
As for `O=c1[nH]c2ccc(Cl)cc2c(O)c1Cc1ccccc1`, the figure is 3.4% (inactive); as for `COc1cc(OC)c(Cl)cc1N`, 44.9% (inactive); as for `Cc1ccc(S(=O)(=O)c2c(N)n(CCC(C)C)c3nc4ccccc4nc23)cc1`, 1.8% (inactive).
In the case of `Cc1ccn2cc(C(=O)Nc3ccc4c(c3)OCCO4)nc2c1`, the inhibition is 8.6% (inactive).
As for `C#CCOCCOCCOCCNc1nc(N2CCN(C(=O)Cn3cc(CCCN=C(N)N)nn3)CC2)nc(N2CCN(C(=O)[C@H]([C@@H](C)CC)n3cc(CCCN=C(N)N)nn3)CC2)n1`, the figure is -53.5% (inactive); as for `COc1cc(C2C(C#N)=C(N)OC3=C2C(=O)CCC3)c([N+](=O)[O-])cc1OC` (stereo not drawn), 52% (active).
As to `CCOC(=O)c1ccc(NC(=O)Nc2ccc3c4c(cccc24)C(=O)N3CC)cc1`, the inhibition was 53.1% (active).
With `Cc1nc2nc(SCC(=O)N3CCOCC3)nn2c(C)c1Cc1c(F)cccc1Cl`, the inhibition is 18.6% (inactive).
In the case of `CCOC(=O)c1nn(-c2ccc(OC)cc2)c(=O)c2c(N)scc12`, the inhibition is 27.4% (inactive).
As for `CC(C)(C)P(=O)(CO)c1ccccc1` (stereo not drawn), the figure is 1.7% (inactive); as for `COc1ccc(NC(=S)N2CCC(C(O)(c3ccccc3)c3ccccc3)CC2)cc1`, 7% (inactive); as for `COC1=C(Nc2ccc(C)cc2)C(=O)c2ccccc2C1=O`, -3.1% (inactive).
As for `CC(=O)c1cccc(N/C=C\C(=O)c2ccc(C)cc2)c1`, the inhibition was 1.9% (inactive).
Turning to `N#CC1=C2SCN(c3ccccc3)CN2C(=O)CC1c1ccccc1Cl` (stereo not drawn), the inhibition is -41% (inactive).
Turning to `COC(=O)c1ccc(NC(=O)COc2ccc(C3C(C#N)=C(N)Oc4c3ccc3ccccc43)cc2OC)cc1` (stereo not drawn), the inhibition was 15.5% (inactive).
Consider `C=CCc1cccc(/C=N/NC(=O)CNc2cccc3ccccc23)c1O`, for which the inhibition is 55.2% (active).
As for `CCC(C)c1ccc(NC(=S)NCCn2cc(Br)cn2)cc1` (stereo not drawn), the figure is 14.5% (inactive).
With `CCCCCCN1C(=O)C(O)=C(C(C)=O)C1c1ccc(Cl)cc1` (stereo not drawn), the inhibition is 3.1% (inactive).
As for `Cc1occc1-c1nnc(SCC(=O)N2CCOCC2)n1CC(C)C`, the figure is 6.1% (inactive); as for `Cc1ccc(C)c(S(=O)(=O)Nc2ccccc2C(=O)Nc2cc(C)on2)c1`, 8.8% (inactive).
Turning to `COc1cc(N)c(Cc2nccc3cc(OC)c(OC)cc23)cc1OC`, the inhibition was 56.4% (active).
As for `Cc1ccc(O)c(NC(=O)c2noc3c2CCc2ccccc2-3)c1`, the figure is 13% (inactive); as for `COc1cc(CNCC2CCCO2)ccc1OCC(N)=O` (stereo not drawn), -5.5% (inactive).
As for `Cc1ccc(-n2nc(C(=O)O)c3ccccc3c2=O)cc1C`, the figure is -1.7% (inactive); as for `CC(CCc1ccccc1)NC(=O)CN1CCN(c2ccc(O)cc2)CC1` (stereo not drawn), 65.2% (active); as for `CC(C)(C)CNc1cc(N2CCOCC2)ccc1[N+](=O)[O-]`, 16.1% (inactive).
On to `O=C1c2cccc3cccc(c23)C(=O)N1Cc1ccco1`, for which the inhibition was -4.4% (inactive).
As for `CCC(/C=C1\Sc2ccc(OC)cc2N1CCO)=C\c1sc2ccc(OC)cc2[n+]1CCO`, the inhibition is 13% (inactive).
With `O=C(CSc1nnc(-c2ccco2)o1)NC1CCCCCC1`, the inhibition is -4.7% (inactive).
To `Cc1ccc(CN2CCCNC2=O)cc1` belongs -2.5% (inactive); to `CCOC(=O)Cc1csc(SCC(=O)NC2CCCC(C)C2C)n1` (stereo not drawn), -3.7% (inactive); to `CCOC(=O)C1CCCN(C(=O)c2ccc(C)cc2O)C1` (stereo not drawn), 1.2% (inactive).
To `CCc1ccccc1NC(=O)c1onc(C)c1Cl` belongs -3.2% (inactive); to `CCOc1cc(/C=C2\N=C(SC)SC2=O)cc([N+](=O)[O-])c1OC(C)=O`, 35.6% (inactive); to `Cc1ccc(OCC(O)CN2CCN(CC(O)COC(C)C)CC2)c(C(C)(C)C)c1` (stereo not drawn), -2.3% (inactive).
As for `COc1cc(C2C(C#N)=C(N)Oc3c2ccc2ccccc32)ccc1OCC(=O)Nc1cccc(C)c1` (stereo not drawn), the figure is 53.4% (active); as for `CC(=O)c1ccc(N2CCN(C(=O)c3ccc(Br)cc3)CC2)c(F)c1`, 55.1% (active); as for `Cc1cc(NC(=O)c2ccc(Cl)cc2)n(CCOC(=O)c2ccc(Cl)cc2)n1`, 10.6% (inactive).
In the case of `COC(=O)CSc1cc(C)nc2ccc(OC)cc12`, the inhibition is 7.7% (inactive).
In the case of `O=C(CSc1nnc(C2CC2)n1Cc1ccccc1)N1CCN(S(=O)(=O)c2ccccc2)CC1`, the inhibition was -3.7% (inactive).
As for `CCC(C(=O)OCC(=O)Nc1ccc(OC)cc1OC)c1ccccc1` (stereo not drawn), the figure is 10.5% (inactive); as for `Oc1c(Cl)cc(Cl)cc1C=Nc1ccc(Br)cc1`, 17.7% (inactive); as for `O=C1C2C3C=CC(CC3)C2C(=O)N1/N=C/c1c(O)ccc2ccccc12` (stereo not drawn), 70.3% (active).
`COC(=O)c1cc(COc2ccc3oc(C)c(C(=O)OC(C)C)c3c2)c(C)o1`: the inhibition is -0.3% (inactive).

Usually inhibition stands for the drop in the measured response relative to a control, in per cent.

Source of the values: PubChem BioAssay AID1220 (Sanford-Burnham Center for Chemical Genomics, 2008).
